Measured values taken from PubChem BioAssay (NCATS).
Inconclusive results are not listed. Calls of active or inactive are those of the source. Calls follow the shape of the dose curve; as a rule, active = well fitted curve in the direction sought with a large enough effect; inconclusive = small, poorly fitted or top-dose-only effect, or another doubt; inactive = no such curve, though single readings can be large; an effect the other way counts as inactive or inconclusive.

Assay: qHTS assay for measurement of the activity of small molecule inhibitors on Zika virus induced Caspase-3 activity in human astrocytoma cells (AID 1224859);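 also: plate controls were ZIKV-infected untreated cells for no effect and uninfected cells for full effect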
Conditions: SNB-19 ZIKV-induced caspase-3/7, luminescence, 6 h; series mostly up to 45.7 µM; activity change, negative = inhibition: at the top concentration
Method in brief: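 Percent inhibition of virus-induced caspase-3/7 signal is calculated against uninfected and ZIKV-infected control cells. Cells are SNB-19, infected at 2 FFU/cell for 6 h after 1 h compound exposure.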

| SMILES | activity change, negative = inhibition |
| --- | --- |
| CC1=C2[C@H]3OC(=O)[C@@H](C)[C@@H]3CC[C@@]2(C)C=CC1=O | 7.62% (inactive) |
| O=C(NC(=O)c1c(F)cccc1F)Nc1cc(Cl)c(OC(F)(F)C(F)C(F)(F)F)cc1Cl (centres undefined) | 2.32% (inactive) |
| CCc1ccc(C2CCNCC2)cc1 | -16.7% (inactive) |
| CC(=O)OC1(c2ccccc2)CCN(CCc2ccccc2)CC1 | -2.43% [at 92.8 µM] (inactive) |
| COc1ccc2c3c1O[C@H]1[C@@H](O)C=C[C@H]4[C@@H](C2)N(C)CC[C@@]341 | 2.15% [at 92.8 µM] (inactive) |
| C[C@H](N)[C@H](O)c1ccc(O)c(O)c1 | -31.1% (inactive) |
| Oc1ccc2[nH]cc(CCCCN3CC=C(c4ccccc4)CC3)c2c1 | -2.94% (inactive) |
| CCOP(=S)(OCC)O/N=C(\C#N)c1ccccc1 | 5.94% (inactive) |
| CC[C@]1(O)CC[C@H]2[C@@H]3CCC4=CCCC[C@@H]4[C@H]3CC[C@@]21C | -3.38% (inactive) |
| CN1CCC(N(Cc2ccccc2)c2ccccc2)CC1 | 0.709% (inactive) |
| Cc1ncc2n1-c1ccc(Cl)cc1C(c1ccccc1F)=NC2 | 3.65% (inactive) |
| COP(=O)(OC)OC=C(Cl)Cl | 0.45% (inactive) |
| COP(=S)(OC)Oc1ccc(Sc2ccc(OP(=S)(OC)OC)cc2)cc1 | -2.21% (inactive) |
| CCN(CC)C(C)C(=O)c1ccccc1 (centres undefined) | 2.45% (inactive) |
| O=C(CCl)c1ccc(Cl)cc1Cl | 2.66% (inactive) |
| CN1C(=O)[C@@H](NC(=O)c2cc3ccccc3[nH]2)N=C(c2ccccc2)c2ccccc21 | 18.6% (inactive) |
| CCOC(=O)C1(c2ccccc2)CCN(CCc2ccc(N)cc2)CC1 | -6.61% (inactive) |

| SMILES | activity change, negative = inhibition |
| --- | --- |
| CNC(=O)NC(O)C(Cl)(Cl)Cl (centres undefined) | 5.72% (inactive) |
| O=C(CCCN1CCC(n2c(=O)[nH]c3ccccc32)CC1)c1ccc(F)cc1 | 0.701% (inactive) |
| CC(C)=C[C@@H]1[C@@H](C(=O)OCc2coc(Cc3ccccc3)c2)C1(C)C | 2.99% (inactive) |
| CCN1CCCC1CNC(=O)C(O)(c1ccccc1)c1ccccc1 (centres undefined) | -11.2% (inactive) |
| CC(C)NCC(O)c1ccc(N)c(C#N)c1 (centres undefined) | -3.16% (inactive) |
| Oc1ccc([C@H]2CNCc3c2ccc(O)c3O)cc1O | -2.05% (inactive) |
| Cc1c(Cl)c(=O)oc2cc(OP(=O)(OCCCl)OCCCl)ccc12 | -0.751% (inactive) |
| CCC1(CC)C(=O)NC(=O)NC1=O | -19.9% (inactive) |
| CCNc1nc(Cl)nc(NCC)n1 | -6.62% (inactive) |
| C[C@]12CC[C@H]3[C@@H](CC=C4C[C@@H](O)CC[C@@]43C)[C@@H]1CC[C@@H]2O | 4.82% (inactive) |
| C#C[C@]1(O)CC[C@H]2[C@@H]3CCC4=CC(=O)CCC4=C3C=C[C@@]21CC | -1.99% (inactive) |
| COc1ccc2[nH]cc(CCN(C(C)C)C(C)C)c2c1 | -4.97% [at 92.8 µM] (inactive) |
| Clc1ccc(CO/N=C(\Cn2ccnc2)c2ccc(Cl)cc2Cl)c(Cl)c1 | 1.09% (inactive) |
| CC(C)(C)OC(=O)c1ncn2c1[C@@H]1CCCN1C(=O)c1c(Br)cccc1-2 | -6.91% (inactive) |
| CN(C)C(=S)SSC(=S)N(C)C | 30.1% (inactive) |
| C[N+](C)(C)CCOC(=O)C(O)(c1ccccc1)c1ccccc1 | -11.6% (inactive) |

Assay: qHTS assay to identify small molecule inhibitors of chordoma cells - UCH-1 (AID 1259355); also: % is scaled to controls: 0 for no effect and ±100 for the full control effect; nearly all actives have a fitted effect of over 55% in size
Conditions: UCH-1 chordoma viability, CellTiter-Glo, 48 h, combination; series mostly up to 46.1 µM; activity, negative = inhibition: at the top concentration
Method in brief: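 Screening used approved and investigational drugs in 15-point titration against 800 seeded cells per well. A fixed combination of auranofin with camptothecin, doxorubicin, rubitecan and topotecan followed compound addition, and growth was scored by CellTiter-Glo after 48hr.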

| SMILES | activity, negative = inhibition |
| --- | --- |
| CC1=C2[C@H]3OC(=O)[C@@H](C)[C@@H]3CC[C@@]2(C)C=CC1=O | -1.62% (inactive) |
| O=C(NC(=O)c1c(F)cccc1F)Nc1cc(Cl)c(OC(F)(F)C(F)C(F)(F)F)cc1Cl (centres undefined) | 0.125% (inactive) |
| Oc1ccc2[nH]cc(CCCCN3CC=C(c4ccccc4)CC3)c2c1 | -0.776% (inactive) |
| COP(=O)(OC)OC=C(Cl)Cl | -19.3% (inactive) |
| COP(=S)(OC)Oc1ccc(Sc2ccc(OP(=S)(OC)OC)cc2)cc1 | -16.5% (inactive) |
| CCN(CC)C(C)C(=O)c1ccccc1 (centres undefined) | -10.8% (inactive) |
| O=C(CCCN1CCC(n2c(=O)[nH]c3ccccc32)CC1)c1ccc(F)cc1 | 6.24% [at 20.6 µM] (inactive) |
| CC(C)NCC(O)c1ccc(N)c(C#N)c1 (centres undefined) | -1.87% (inactive) |
| Cc1c(Cl)c(=O)oc2cc(OP(=O)(OCCCl)OCCCl)ccc12 | -26.2% (inactive) |
| CCNc1nc(Cl)nc(NCC)n1 | -8.2% (inactive) |
| C#C[C@]1(O)CC[C@H]2[C@@H]3CCC4=CC(=O)CCC4=C3C=C[C@@]21CC | -9.98% (inactive) |
